{"source": "paper PMC7819943", "about": "“Rice protein-binding microarrays: a tool to detect cis-acting elements near promoter regions in rice”", "note": "The full ranking holds about 68,000 sequences; the median of “fluorescence intensity (a.u.)” is about 9,100, and the highest 2% start at about 16,000. The sample as a whole holds a higher share of the highest values than the screen did.", "data": [{"biological_target": "OsWRKY34 (Oryza sativa, UniProt Q0JBA9 1-250)", "sequence (Q0JBA9 entry or part of it)": "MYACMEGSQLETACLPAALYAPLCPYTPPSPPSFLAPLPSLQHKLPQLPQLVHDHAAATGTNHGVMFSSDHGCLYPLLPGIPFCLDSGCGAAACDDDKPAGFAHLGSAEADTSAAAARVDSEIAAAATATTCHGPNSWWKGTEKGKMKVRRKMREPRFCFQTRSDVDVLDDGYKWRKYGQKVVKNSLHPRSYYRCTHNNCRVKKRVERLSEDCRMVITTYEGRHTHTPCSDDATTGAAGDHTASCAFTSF", "experiment": "protein-binding microarray (RPBM); PBS, 2% BSA, 51.3 ng/ul salmon testes DNA, 50 uM zinc acetate, 200 nM TF, 25 C, 1 h; high values mean tight binding", "details": "protein: recombinant; tags: N-terminal polyhistidine and DsRed monomer fusion (pET32a); label: CyDye5-dUTP incorporated in the synthesized complementary strand; 3' TTTTT single-stranded linker to array surface; dsDNA, one strand shown", "in_short": "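Polyhistidine-tagged DsRed fusions of transcription factors, joined at the N-terminus, were expressed in E. coli BL21-CodonPlus and isolated on Ni–NTA. They were incubated at 200 nM for 1 h at 25 °C on a custom Agilent array, double-stranded and BSA-blocked, in PBS with 2% BSA, salmon testes DNA and 50 µM zinc acetate. The binding signal is per-feature fluorescence intensity (arbitrary units) read on an Axon 4000B scanner after washing.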", "values": [{"sequence": "ATCCTGATCAGATTCTGAACTCCTTTTCTCTCTGCGCCCACGGAGTCACCTAGTGCAG", "binding signal": "8480 fluorescence intensity (a.u.)"}, {"sequence": "ATAACCAACATATTTAGCCTACAATTAAATATTTACTATACGGAGTCACCTAGTGCAG", "binding signal": "8390 fluorescence intensity (a.u.)"}, {"sequence": "TATCCGATCCATGGCGTTCTCTTGAGTCCAGAGAGTATTTCGGAGTCACCTAGTGCAG", "binding signal": "8460 fluorescence intensity (a.u.)"}, {"sequence": "TATTTTTTGCTATTATCTTTCGTGTAAGCTATTTCTCTATCGGAGTCACCTAGTGCAG", "binding signal": "9170 fluorescence intensity (a.u.)"}, {"sequence": "ATTTGGTTTTATATGTTTGTGGAGTGATATATTTCGTATTCGGAGTCACCTAGTGCAG", "binding signal": "8350 fluorescence intensity (a.u.)"}, {"sequence": "AGCACATATTTGACCGTTCGTCTTATTCAAAAACTTTTATCGGAGTCACCTAGTGCAG", "binding signal": "8540 fluorescence intensity (a.u.)"}, {"sequence": "TCGCAAGAGTTGTTGAAAGTTGACCAGCATATTGAGGCCCCGGAGTCACCTAGTGCAG", "binding signal": "8130 fluorescence intensity (a.u.)"}, {"sequence": "TGGCCGGAGAGGGGAGATGGGGAGATGGGGAGAGGGGAGGCGGAGTCACCTAGTGCAG", "binding signal": "9420 fluorescence intensity (a.u.)"}, {"sequence": "ATATTTGACCGTTTGTCTTTTTCAAAAACTTTTGTGAAATCGGAGTCACCTAGTGCAG", "binding signal": "9920 fluorescence intensity (a.u.)"}, {"sequence": "TTCCTAAATATTTACGACGTTGACTTTTTTAAAAATGTTTCGGAGTCACCTAGTGCAG", "binding signal": "20100 fluorescence intensity (a.u.)"}, {"sequence": "CATTTAGTTTGGGATGGGGTGGTTGATCCGATTTTTTCTGCGGAGTCACCTAGTGCAG", "binding signal": "14700 fluorescence intensity (a.u.)"}, {"sequence": "GACCGACTACTCCTACAAACATTACTCAAGTCATTGCAAACGGAGTCACCTAGTGCAG", "binding signal": "8200 fluorescence intensity (a.u.)"}, {"sequence": "GATCTCATCCCGTCCCGTCATCTGCTTCCTCTCTCGGAACCGGAGTCACCTAGTGCAG", "binding signal": "16900 fluorescence intensity (a.u.)"}, {"sequence": "TTGACCACCAAGCTCCTGCTTCTTGCAATCTTGATCGATACGGAGTCACCTAGTGCAG", "binding signal": "9170 fluorescence intensity (a.u.)"}, {"sequence": "CACACGCACGCTTCTCACGTACATATCGATCGCAAATATCCGGAGTCACCTAGTGCAG", "binding signal": "8490 fluorescence intensity (a.u.)"}, {"sequence": "GGTTTGCCGTCGTCGGCGTCGGCCGCTGCCTCGCGCGCGCCGGAGTCACCTAGTGCAG", "binding signal": "9230 fluorescence intensity (a.u.)"}, {"sequence": "AGATGACGCCATTGACTTTTTCTCACATGTTTGACCATTCCGGAGTCACCTAGTGCAG", "binding signal": "15800 fluorescence intensity (a.u.)"}, {"sequence": "GGGCTTGTTGGGGTTGCTGTGGTAGCCGGGAGGGAGGGGACGGAGTCACCTAGTGCAG", "binding signal": "28500 fluorescence intensity (a.u.)"}, {"sequence": "TTTTCTCACCACTCTCTCTTTCGTGTTCTCTCTCTCTTGTCGGAGTCACCTAGTGCAG", "binding signal": "12500 fluorescence intensity (a.u.)"}, {"sequence": "GGGCCTAGTTTTTCCAGGTAAAGTTGACCAAAAGTCTTCACGGAGTCACCTAGTGCAG", "binding signal": "8890 fluorescence intensity (a.u.)"}, {"sequence": "CACCAACGCGTCCCCACCGTGTCGCCTCCTGATTGGTTGTCGGAGTCACCTAGTGCAG", "binding signal": "12100 fluorescence intensity (a.u.)"}, {"sequence": "CCCCGGAAGGGGCGGGGAGGGGAGGGCGGCAGCGGCGCCGCGGAGTCACCTAGTGCAG", "binding signal": "18500 fluorescence intensity (a.u.)"}, {"sequence": "GGGTTCTTTCTGTAGTAGGGGTTTTTCTTTGTTTTCTCTTCGGAGTCACCTAGTGCAG", "binding signal": "17700 fluorescence intensity (a.u.)"}]}]}
